The values below come from the supplement of paper PMC6555819.

The test system of this test is PPARg:RXRa 270nM:90nM, anti-RXR (NR concentration 270 nM, RXRa partner concentration 90 nM). Briefly: PBM binding z-score (relative to random genomic background probes); higher = stronger binding; sequences stand for … in GC…GCGATTGACAGCGTAGAATGAAGG
A digest of the protocol:
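Scanned fluorescence from custom Agilent 4×180K protein-binding microarrays was regression-normalized. Binding z-scores use random background probes as reference. Ligand-free nuclear receptor dimers were incubated on the arrays for 1 h and detected with antibodies against each partner (one per run).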
Sequence AGTCGAAGTTCACTAGGTAACGTAAGATTCAGCT registered a PBM binding z-score of 3.43.

The sequence GCTAGTTGGTCCGTAAAAGGTCACACACCGGTCG yielded a PBM binding z-score of 3.29.

As to CGAACTAGGTCAGAACAGGACAGTGAAGGATGAT, the PBM binding z-score came to 4.45. As for CGAAATAGGTCAGAACAGGACAGTGAAGGATGAT, the figure is 4.6. Then TAGCCTAGGTCATTCTGGGGCCAGTATAGAAAGC, with 2.19; and ATACCAAGGTGATCGTGACGTCGTTGATACTAAC, with 0.302; and CGTCCAAGGTCAAGGTTAGTGAAAGAGACTCGAA, with 5.18. On to TCGAGTAGGTTAGTCGGGGGATTCAGCCAACATA, for which the PBM binding z-score came out at 1.49. As for GCTCGGAGGGCAAGGTCAGAGCTTTGTCCGTAGA, the figure is 2. Sequence CCGAGTAGGTTATGGGGCATTCATGCAACGGTGA yielded a PBM binding z-score of 4.6. Then ACTAGCAGTCCAAGGGTCACTCAAGATTAGTCCG, with 4.58.

ATCGAAAGGTCCTGAGGTGAGTATACAGAAAGGC registered a PBM binding z-score of 0.415. As to AGTCAAAGTTCACTTGGTAACGTAAGATTCAGCT, the PBM binding z-score amounted to 5.79.

TCTAGCACGCCAGAGGGTCACTCAAGAGGTACGG: the PBM binding z-score was determined as 1.13. As for CCAACTAGGTCAAGGTCAAAGTCGGTTTGTGCCA, the figure is 7.58; as for TCAGACAGGTGAAGGTAACACAGGTACGCAGTCG, 2.67. As for TTACCAAGGTGAGCTGAGGTCGTCGATCCAACTC, the figure is 1.06; as for TCATATAGGTAAATGCTAGGTGAGAGTCCGATCT, 1.86; as for TCTTGTAGATTAAAGGTTAAGAAAGCCGAAGCCT, 6.6. As for TCAGACAGGTGCAGGTAACTCAGGTACGCAGTCG, the figure is 1.31; as for CGTCAAAGTTCAACTAAAGTAACGTAAAGCACGC, 5.38; as for AATACAGGGTCACTAGGCCAGACTAGGTACGAAT, 6.41.
